Tb PYK inh: blocks Trypanosoma brucei pyruvate kinase; Q57TT1; 410,000 tested, 0.12% active; Potency, µM (doses to about 76.8 µM), for inactives: top-dose activity, negative = inhibition, actives largely listed as inhibitors; AID 624173; TbPYK enzyme, Kinase-Glo Plus ATP luminescence, 45 min; also: nearly all actives have a fitted effect of over 50% in size
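Readout: single end-point luminescence (Kinase-Glo Plus, 10 min). Reaction conditions were TbPYK/substrate plus 130 uM ADP, 45 min at RT, pH 7.2 TEA buffer. No-enzyme wells served as controls, and data were normalized before concentration-response fitting.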
LmPK inhibitor: blocks Leishmania mexicana pyruvate kinase activity; purified LmPK, Kinase-Glo ATP luminescence, 1 h; Potency, µM (top dose mostly 57.5 µM), for inactives: at the top dose activity change, negative = inhibition, usual class: inhibitors; 290,000 tested, 0.37% active
Target sequence (Q27686 whole entry, looked up): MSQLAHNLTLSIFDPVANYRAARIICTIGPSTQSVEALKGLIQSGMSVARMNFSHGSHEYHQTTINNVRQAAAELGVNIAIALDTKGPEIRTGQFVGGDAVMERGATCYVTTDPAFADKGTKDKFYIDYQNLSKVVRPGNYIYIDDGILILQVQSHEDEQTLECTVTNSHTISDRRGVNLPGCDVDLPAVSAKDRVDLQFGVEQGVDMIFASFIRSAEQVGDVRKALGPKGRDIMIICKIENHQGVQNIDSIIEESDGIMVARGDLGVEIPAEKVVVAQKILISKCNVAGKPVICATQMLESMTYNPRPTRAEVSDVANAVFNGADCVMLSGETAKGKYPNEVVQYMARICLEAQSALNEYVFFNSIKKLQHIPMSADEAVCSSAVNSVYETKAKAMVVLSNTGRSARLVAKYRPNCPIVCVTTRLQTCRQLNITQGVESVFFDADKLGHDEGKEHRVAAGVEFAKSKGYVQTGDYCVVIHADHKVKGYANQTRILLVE
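ATP generated from ADP (0.1 mM) and PEP (0.5 mM) by 0.1 nM LmPK over 1 h at room temperature (pH 7.2 imidazole buffer) was detected by coupled luciferase luminescence. Values were normalized to uninhibited and no-enzyme wells.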
Sm TGR block: blocks Schistosoma mansoni thioredoxin glutathione reductase; Q962Y6; purified TGR, DTNB reduction, TNB absorbance 405 nm; Potency, µM (highest dose often 114 µM), inactives show at the top dose activity change, negative = inhibition, usual class: inhibitors; 360,000 tested, 3% active; also: nearly all actives have a fitted effect of over 60% in size
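First, TGR (20 nM dispensed) and NADPH were mixed with compound. Second, a 15 min room-temperature incubation followed. Third, further NADPH and then DTNB were added to start the reaction. Finally, TNB absorbance was monitored kinetically.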
RE007 growth inh: less growth of the S. pombe RE007 Vpr strain | S. pombe RE007 Vpr strain, BacTiter-Glo ATP luminescence, 24 h | Potency, µM (highest dose often 92.2 µM), for inactives: at the top dose activity change, negative = less growth, usual class: inhibitors | 360,000 tested, 0.21% active | AID 651644; active = well fitted falling curve with a large enough effect; inconclusive = small, poorly fitted or top-dose-only effect; inactive = no such curve, though single readings can be large or run the other way; also: nearly all actives have a fitted effect of over 50% in size
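Fission yeast strain RE007, carrying one chromosomally integrated HIV-1 vpr copy, was seeded at OD 0.01 in PMG+AL medium with 23 nL pinned compound. After 24 h at 30 °C and 99% humidity, viability was read by BacTiter-Glo luminescence.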
Starred values were filed as active, the others as inactive; ? = inconclusive; / = no result given; [ ] = another dose, or the depositor's remark. An excerpt weighted towards active compounds, which were near 3% of everything screened. Unless noted, calls follow the shape of the dose curve; as a rule, active = well fitted curve in the direction sought with a large enough effect; inconclusive = small, poorly fitted or top-dose-only effect, or another doubt; inactive = no such curve, though single readings can be large; an effect the other way counts as inactive or inconclusive. % is scaled to controls: 0 for no effect and ±100 for the full control effect; potency is read from the fitted curve at half-maximal effect.

SMILES	Tb PYK inh	LmPK inhibitor	Sm TGR block	RE007 growth inh
CN(C)c1ccc(CC(=O)c2nc3ccccc3s2)cc1	-12%	-4%	40µM*	-12%
O=C(CCSc1nc(-c2ccco2)cc(C(F)(F)F)n1)N1CCCc2ccccc21	-18%	2%	40µM*	22%
CCOC(=O)CSc1snnc1C	3%	/	/	5%
O=C(Nc1ccc(N2CCCCC2)cc1)c1ccccn1	?	7.9µM*	-2%	?
O=C(NCC1CCCO1)c1nn2c(C(F)(F)F)cc(-c3ccc(Br)o3)nc2c1Br (stereo not drawn)	1%	-1%	16µM*	9%
CCOc1ccc(CNC(=O)c2ccc3c(c2)c(C)c(C)n3Cc2ccccc2)cc1OC	-3%[15.4 µM]	/	7%	/
O=C(CCN1CCCC1Cc1ccccc1)c1ccc2c(c1)OCCO2 (stereo not drawn)	-6%	6%	0.32µM*	25µM*
O=C(NCc1ccco1)c1cc2ccc(O)cc2oc1=O	?	14µM*	?	35µM*
CS(=O)(=O)c1nc(S(=O)(=O)c2ccc(Cl)cc2)c(NCc2ccccn2)s1	3%	1%	35µM*	5%
O=C(/C=C/Sc1ccc(C(F)(F)F)cn1)c1ccccc1	-2%	-12%	89µM*	2%
CNC[C@H](O)c1ccc(O)c(O)c1	-1%	-6%	14µM*	1%[18.4 µM]
Cc1cccc(NC(=O)CSc2nc3ccccc3nc2N2CCC(C)CC2)c1	-5%	/	-4%	/
Cc1ccc(NNC(=O)c2cc(C(C)(C)C)nn2Cc2ccccc2)cc1	4%	4%	45µM*	5%
CC1CCN(S(=O)(=O)c2ccc3nc(NCc4ccccc4)ccc3c2)CC1	3%	/	-4%	/
CC(=O)Nc1cnc(NC(=O)c2cccc(F)c2)cc1C	-9%	-18%	-3%	-7%
CC(C)[C@@H](CO)NC(=O)c1ccc2c3n(nc2c1)-c1ccccc1CO3	-24%	14µM*	6%	-27%
O=S(=O)(NCCc1csc(-c2ccc(F)cc2)n1)c1ccc(Cl)cc1	4%	/	5%	/
COc1ccc(C2CC23N=C(c2ccccc2)OC3=O)cc1 (stereo not drawn)	-10%	-1%	22µM*	24%
O=C(NC(=S)Nc1cccc2cc(O)ccc12)c1ccccc1Br	1%	-5%	35µM*	2%
Brc1ccc(-c2nc3ncccn3c2Nc2ccc3c(c2)OCCO3)o1	-4%	-1%	-27%	6%
Cc1ccc2nc(SCC(=O)NCc3ccco3)c(C#N)cc2c1	-1%	0%	?	-1%
CN(C)c1ccc(N=Nc2ccc(C(=O)O)cc2)cc1	-30%	0%	40µM*	7%
OC(CCN1CCCCC1)(c1ccccc1)c1ccccc1	-4%	-5%	1%	-7%[18.4 µM]
O=C(c1ccccc1)N1CCN(C(=O)c2nn3c(C(F)(F)F)cc(-c4ccco4)nc3c2Br)CC1	3%	2%	40µM*	5%
O=S(=O)(CC(CN1CCCC1)N1CCCC1)c1ccc2ccccc2c1 (stereo not drawn)	2%	-2%	16µM*	-10%
SMILES	Tb PYK inh	LmPK inhibitor	Sm TGR block	RE007 growth inh
O=C1C=C(O)c2c(O)cccc2C1=O	/	-7%	50µM*	/
O=C(Nc1ccc(Oc2ccccc2)cc1)c1ccc(F)c(S(=O)(=O)N2CCN(c3ccccc3F)CC2)c1	-8%	/	0%	/
CC(C)c1ccc(NC(=O)C2(C)Cc3ccccc3C(=O)O2)cc1 (stereo not drawn)	-2%	/	-3%	/
Cc1cc(-c2csc(NC(=O)c3ccc(=O)[nH]c3)n2)c(C)n1Cc1ccco1	-22%	0%	45µM*	-15%
COc1cccc(NC(=O)CN(C)C(=O)c2cc(-c3ccco3)nc3ccccc23)c1	-17%	/	?	17%
Cc1ccc(NC(=O)CC2SC(=NC3CCCCC3)NC2=O)cc1 (stereo not drawn)	1%	-5%	50µM*	-1%
O=C(Nc1cccc(S(=O)(=O)NC2=NCCC2)c1)c1ccc(=O)[nH]c1	7%	/	5.6µM*	11%
COc1ccc(C(=O)Nc2nc3n(n2)C(c2ccc(Cl)cc2)C=C(c2ccccc2)N3)cc1OC (stereo not drawn)	1%	/	22µM*	/
Cc1c(NC(C)c2cc(Cl)ccc2O)c(=O)n(-c2ccccc2)n1C (stereo not drawn)	-8%	3%	?	1%
COc1ccc(N2C(=O)CC(N3CCN(c4ccc(Cl)cc4)CC3)C2=O)cc1 (stereo not drawn)	-3%	47%	45µM*	3%
CCc1cc2ccc(OC)cc2nc1SCC(=O)NNC(=O)c1ccco1	-3%	6%	8.9µM*	-7%
CCOc1ccc(C(c2c(O)cc(C)n(CCOC)c2=O)N2CCN(c3ccc(F)cc3)CC2)cc1 (stereo not drawn)	-8%	/	5.6µM*	/
Cc1cccc(-c2cc3c(nn2)-c2ccccc2C3=O)c1	-20%	7.1µM*	-2%	?
CC[C@@H](O)C(C[C@@H](C)N(C)C)(c1ccccc1)c1ccccc1	-8%[157 µM]	/	/	/
Cn1cc(C(=O)CCl)c2ccccc21	-7%	-7%	3.5µM*	3%
Cc1ccc(CC(=O)Nc2c(C(=O)N3CCN(c4ccccc4F)CC3)oc3ccccc23)cc1	0%	/	45µM*	/
CC(C)c1onc(C(=O)Nc2cccnc2Cl)c1[N+](=O)[O-]	9%	-3%	45µM*	-4%
C=CCc1cc(C(=O)N2CCCCC2)ccc1O	-3%	4%	3%	4%
CCn1c(-c2ccc3[nH]c(C)c(C)c3c2)n[nH]c1=S	?	28µM*	17%	-1%
COc1ccc(OC)c(Nc2nc(N)nc(CCl)n2)c1	-4%	-4%	32µM*	24%
Cc1nonc1C(=O)N/N=C/c1ccncc1	4%	16µM*	/	-6%
CN(CC1CCOCC1)C(=O)CC1C(=O)NCCN1Cc1cccc(C(F)(F)F)c1 (stereo not drawn)	-7%	-5%	45µM*	-7%
Cc1cccc(N2CCN(C(=O)CCCn3ncn4c(cc5occc54)c3=O)CC2)c1C	1%	/	1%	/
CCOC(=O)N1CCC2(CC1)C(C#N)=C(N)OC1=C2C(=O)CC(C)(C)C1	-21%	-1%	1%	4%
O=C(CCS(=O)(=O)c1ccccc1)N(Cc1cccnc1)c1nc2c(Cl)cccc2s1	2%	/	1.6µM*	/
SMILES	Tb PYK inh	LmPK inhibitor	Sm TGR block	RE007 growth inh
CCc1nn(C(C)C(=O)N2CCN(c3cccc(C(F)(F)F)c3)CC2)c(=O)c2cc3occc3n12 (stereo not drawn)	2%	/	2%	/
CN(C)S(=O)(=O)c1cccc(NC(=S)N/N=C/c2ccc(O)c(O)c2O)c1	10µM*	-15%	10µM*	-12%
CN1C(=O)C[C@@H](C(=O)N[C@@H](Cc2cnc[nH]2)C(=O)N2CCC[C@H]2C(N)=O)NC1=O	1%	/	/	/
N/C(=N\OC(=O)c1ccc(F)cc1)c1cccc([N+](=O)[O-])c1	3%	-2%	-27%	-5%
O=C(/C=C/c1ccccc1Cl)c1cccnc1	-22%	-16%	13µM*	?
CC(=O)NN1C(=O)/C(=C/c2ccc(Br)o2)SC1=S	?	21%	25µM*	0%
Nc1ccc(C(=O)OCc2ccncc2)cc1[N+](=O)[O-]	-2%	1%	-14%	-4%
O=C(O)c1ccccc1NC(=O)C1CCCO1 (stereo not drawn)	2%	0%	5%	-7%

Source: PubChem (National Center for Advancing Translational Sciences (NCATS))
